Shown are actives, neighbours in structure and some others; about 4% of the full set was active somewhere.
Peg3 prom inh: inhibitors of Peg3 promoter; 1.7% of 360,000 active; HeLa PEG-Prom luciferase reporter, luminescence, overnight; inhibition, % at 20 µM;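 active = inhibition of at least 50% at 20 µM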
KKLEB cytotox: counter-screen for CF NF-kB inhibitors: cytotoxicity. KKLEB CF airway cells viability, ATPlite luminescence, overnight; stronger effect = lower value; cells stimulated with P. aeruginosa culture filtrate. activity change (cytotoxicity), % at 5 µM. 0.36% of 360,000 active. AID 602141;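 active = corrected activity change at or below -50% at 5 µM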
CF NFkB inh: inhibitors of cystic fibrosis induced NF-kB. KKLEB NF-kB-GFP reporter, PAF-induced, GFP fluorescence overnight. inhibition, % at 5 µM. 0.86% of 360,000 active;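 active = at least 50% inhibition at 5 µM, scaled per plate between neutral and stimulator controls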;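 also: PAF is a Pseudomonas aeruginosa culture filtrate used as stimulus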
HIF-2a inh: blocks HIF-2a reporter activity | 0.72% of 360,000 active | 786-0 RCC cells HIF-2a reporter, luciferase luminescence, overnight | inhibition, % at 18.8 µM | AID 624352;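 active = inhibition of the luminescence signal of 40% or more relative to plate controls, in a single-dose primary screen at 18.75 µM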
TWEAK Fn14 block: TWEAK-Fn14 signaling inhibition; TWEAK-stimulated Fn14 reporter cells, luciferase luminescence, 8 h; inhibition, % at 10 µM; 2% of 360,000 active; in the data active = inhibition above about 50%
TROY signal inh: TROY signaling inhibition. AID 1347056. inhibition, % at 10 µM. Q293 LMP1-TROYcd NF-kB luciferase reporter, 4 h. 0.98% of 360,000 active;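 active = compounds whose plate-normalised and pattern-corrected inhibition of the luciferase reporter signal at the single screening dose is 50% or more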
A number is an active result; . = inactive; / = not tested or not shown.

SMILES | Peg3 prom inh | KKLEB cytotox | CF NFkB inh | HIF-2a inh | TWEAK Fn14 block | TROY signal inh
COc1cc2cc(C(=O)N/N=C/c3ccccc3Cl)[nH]c2cc1OC | . | . | . | . | 51.6 | .
O=C1COc2cc(ccc2[N+](=O)[O-])Oc2ccc(cc2Cl)C(=O)CCCCO1 | . | . | . | . | . | .
COC(=O)C1=C(C)N(Cc2ccccc2)C(=NCc2cccc(Cl)c2)N[C@H]1c1cccc(F)c1 | 104 | -53 | 60 | . | . | .
Cc1ccc(S(=O)(=O)CC(N)=O)cc1 | . | . | . | . | . | .
COc1ccc(C(=O)c2[nH]c(N)c(C(=O)NCCc3c[nH]c4ccccc34)c2-c2ccc(C(F)(F)F)cc2)cc1 | / | / | / | . | . | .
CCOC(=O)C1(Cc2cccc(OC)c2)CCCN(C(=O)c2cc(CC(C)C)[nH]n2)C1 (stereo not given) | . | . | . | . | . | .
O=C(NCc1cn2ccsc2n1)c1cccc(C(F)(F)F)c1 | . | . | . | . | . | .
O=C(Nc1ccc2c(c1)OCCO2)Nc1ccc2c(c1)OCO2 | . | . | . | . | 50.6 | .
Cc1cccc(NC(=O)c2cc(S(=O)(=O)N3CCOCC3)cn2C)c1C | . | . | . | . | . | .
O=C(/C=C/c1ccc(Cl)c([N+](=O)[O-])c1)Nc1ccc(NC(=O)c2ccco2)cc1 | 61 | . | . | . | . | .
COc1ccc(-c2cc(NC=O)c3ncc(-c4cccc(C(C)=O)c4)n3c2)cc1 | . | . | . | . | . | .
COc1ccc(/C=N/Nc2nc(C)c([N+](=O)[O-])c(N(C)c3ccccc3)n2)cc1OC | . | . | . | . | 81.5 | /
O=C(O)CCCC(=O)N1N=C(c2ccccc2)CC1c1cccs1 (stereo not given) | . | . | . | . | . | .
CC(C)CCn1c(SCC(=O)Nc2ccccc2C(F)(F)F)nc2nccnc2c1=O | . | . | . | . | . | .
COc1cccc(C(=O)Nc2ccc3ccccc3c2)c1 | . | . | . | . | 63 | .
Cc1ccc(C2CC(=O)c3cnc(N4CCN(c5ccccc5)CC4)nc3C2)cc1 (stereo not given) | . | . | . | . | 58 | .
CCOC(=O)/C(C#N)=C/c1cc(C)n(-c2ccccc2)c1C | . | . | . | . | 84 | 89
COc1ccc2c(-c3ccc(OCCN4CCCCC4)cc3)c(-c3ccccc3OC)sc2c1 | 92 | . | . | . | . | .
COc1cccc(CNCc2cc(OC)cc(OC)c2)c1 | . | . | . | . | . | .
Cc1cccc(-c2c3c(=O)n(C)c(=O)n(C)c3cn2C(C)C)c1 | . | . | . | . | . | .
C=CCn1c(CSCc2ccc(C)cc2)nnc1SCC(=O)NCc1ccccc1 | . | . | . | . | 74 | /
CCCSc1nsc(NC(=O)C(c2ccccc2)c2ccccc2)n1 | . | . | . | . | . | 55
CC(=O)OCCCNc1cc(Sc2ccc(C)cc2)c2nonc2c1[N+](=O)[O-] | . | . | . | . | 80 | 64
Cc1ccc(S(=O)(=O)c2ccc([N+](=O)[O-])o2)cc1 | 104.9 | -88.8 | 77.8 | 89.1 | 102.2 | 58.6
CC1Cc2cc(S(=O)(=O)N3CCN(c4ccccc4)CC3)ccc2N1C(=O)C1CC1 (stereo not given) | . | . | . | . | . | .
SMILES | Peg3 prom inh | KKLEB cytotox | CF NFkB inh | HIF-2a inh | TWEAK Fn14 block | TROY signal inh
Cc1cccnc1NC(=S)NCc1ccco1 | . | . | . | . | . | .
O=C(Nc1ccccc1)C1C2CCC3C(CCC21)C3(Cl)Cl (stereo not given) | . | . | . | . | . | .
NC(=S)NN=C1c2ccccc2-c2cc(Br)ccc21 | . | . | . | . | . | .
Cc1nn(Cc2ccc(C(=O)NN)o2)c(C)c1Cl | . | . | . | . | . | .
CC1CCc2c(sc(NC(=O)c3nc4ncccn4n3)c2C#N)C1 (stereo not given) | . | . | . | . | . | .
CC1=C(C(=O)N(C)C)CC(CC(=O)NCC2CCCCC2)C(=O)N1Cc1ccc(C(C)(C)C)cc1 (stereo not given) | . | . | . | . | . | .
O=C1CC(c2ccc3c(c2)OCCO3)Oc2ccc([N+](=O)[O-])cc21 (stereo not given) | . | . | . | . | 98 | 85
O=C(/C=C/c1ccc(Cl)c([N+](=O)[O-])c1)Nc1cccc(NC(=O)c2ccco2)c1 | 114 | . | . | . | 55 | .
CC1CCCC(NS(=O)(=O)c2cc3c(cc2Cl)NC(=O)CO3)C1C (stereo not given) | . | . | . | . | . | .
COc1ccc2nc(SCC(=O)Nc3ccc(S(=O)(=O)Nc4onc(C)c4C)cc3)[nH]c2c1 | . | . | . | . | . | .
O=c1oc2ccccc2cc1-c1ccccc1 | . | . | . | . | . | .
N#Cc1c(N)n(-c2ccc(N)cc2)c2nc3ccccc3nc12 | . | . | . | . | . | .
COc1ccc(S(=O)(=O)N2CCCC2c2cccs2)cc1 (stereo not given) | . | . | . | . | . | .
Cc1ccc(C(=O)O)cc1N1C(=O)c2cccc3c([N+](=O)[O-])ccc(c23)C1=O | . | . | . | . | . | .
O=C(Nc1cc(S(=O)(=O)N2CCCCC2)ccc1Cl)c1ccccc1NS(=O)(=O)c1ccc(F)cc1 | 53 | . | 66 | . | 65 | 52
O=C(NC(=S)Nc1ccc(CN2CCOCC2)cc1)c1ccc([N+](=O)[O-])cc1 | . | . | . | . | . | .
O=C(CCN1C(=O)C2CC=C(Cl)CC2C1=O)NC1CCCCC1 (stereo not given) | . | . | . | . | . | .
CCOc1ccccc1Nc1nc(-c2sc(NC(=O)c3cccc(Cl)c3)nc2C)cs1 | . | . | . | . | 64 | .
O=C(Cc1c(F)cccc1Cl)Nc1ccc(S(=O)(=O)NCC2CCCO2)cc1 (stereo not given) | . | . | . | . | . | .
O=C(CCn1c2c(c3ccccc31)CCCC2)NNC(=O)c1cccc([N+](=O)[O-])c1 | . | . | . | . | . | .
O=C(O)CSCC(=O)Nc1ccc(-c2nc3ccccc3s2)cc1 | . | . | . | . | 71 | .
CCOC(=O)c1c(C)oc2c1c(C=NCc1ccccn1)c(O)c1ccccc12 | . | . | . | . | . | .
CC1CCCCC1NC(=O)NC(=O)CCl (stereo not given) | 55 | . | . | . | . | .
CC(C)(C)OC(=O)NCCCCC1=CC2=CC(=O)C(C)(O)C(=O)C2=CO1 (stereo not given) | . | . | . | . | . | .
Cc1ccc(NC(=O)CNc2ccc(Cl)c(Cl)c2)cc1S(=O)(=O)N(C)C | . | . | . | . | 90.9 | .
Cc1cc(C(=O)CSc2ccc(Cl)cc2)cc(C)c1OC(=S)N(C)C | . | . | . | . | . | 80
CC(=O)c1ccc(S(=O)(=O)N2CCn3cccc3C2C)cc1 (stereo not given) | . | . | . | . | . | .
O=C(Nc1nnc([C@@H]2C[C@H](O)[C@@H](CO)O2)s1)c1cccc(Oc2ccccc2)c1 | . | . | . | . | . | .
O=C1C=CC(=O)C(CNc2ccc(C(=O)OCc3ccccc3)cc2)=C1 | 72.3 | . | 68.2 | . | 106.8 | .

Screening data: PubChem, Sanford-Burnham Center for Chemical Genomics
